Test results published in PubChem BioAssay (NCATS).
Inconclusive results are not listed. Entries that show only a call come without a potency. The source made the active and inactive calls. Calls follow the shape of the dose curve; as a rule, active = well fitted curve in the direction sought with a large enough effect; inconclusive = small, poorly fitted or top-dose-only effect, or another doubt; inactive = no such curve, though single readings can be large; an effect the other way counts as inactive or inconclusive.

What was measured:
[1] = target: Glutathione peroxidase 1 (Homo sapiens) (UniProt P07203); assay: Primary qHTS Assay for Inhibitors of Recombinant Selenoprotein Glutathione Peroxidase 1 (GPX1) (AID 1845191); conditions: recombinant GPX1, GR-coupled NADPH fluorescence, 15 min; series mostly up to 48.8 µM; also: nearly all actives have a fitted effect of over 65% in size
Procedure, shortened: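 Recombinant GPX1 (10 nM final) was preincubated with compound for 30 min at room temperature, then reacted with 1 mM GSH, 0.5 mM CHP, 0.5 mM NADPH and 100 nM glutathione reductase; NADPH fluorescence (340/450 nm) was read at 0 and 15 min.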

[2] = target: Phospholipid hydroperoxide glutathione peroxidase GPX4 (Homo sapiens) (UniProt P36969); assay: Primary qHTS Assay for Inhibitors of Recombinant Selenoprotein Glutathione Peroxidase 4 (GPX4) (AID 1845192); conditions: recombinant GPX4, GR-coupled NADPH fluorescence, 15 min; series mostly up to 50 µM; also: nearly all actives have a fitted effect of over 65% in size
Procedure, shortened: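 GR-coupled readout: 100 nM GR, 1 mM GSH, 0.5 mM NADPH; NADPH fluorescence (ex 340/em 450 nm) read at t=0 and after 15 min RT. GPX4 200 nM, preincubated 30 min with compound; substrate 0.5 mM CHP.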

[3] = target: Luciferin 4-monooxygenase (Photinus pyralis) (UniProt P08659); assay: Primary firefly luciferase (FLuc) qHTS assay for identification of artifact compounds. (AID 1845220); conditions: purified firefly luciferase, luminescence, 5 min; series mostly up to 54.1 µM; also: nearly all actives have a fitted effect of over 60% in size
Procedure, shortened: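 Reaction readout was CCD-imaged luminescence, taken 5 min after adding 10 nM purified firefly enzyme to compound-treated wells holding 10 uM luciferin and ATP in pH 7.6 buffer.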

[4] = Primary fluorescence-based thiol-reactive (MSTI) qHTS assay for identification of artifact compounds. (AID 1845221); conditions: MSTI thiol-reactivity probe, 1 h; series mostly up to 53.8 µM;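 also: thiol-reactive compounds lower the probe fluorescence signal; nearly all actives have a fitted effect of over 65% in size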
Procedure, shortened: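 Thiol-reactive compounds detected by quenching of 4 uM MSTI fluorescence (525/598 nm) after 1 h room-temperature dark incubation in PBS pH 7.4, 2% DMSO. qHTS titration; percent inhibition Hill-fitted against Acetyl-MSTI/MSTI controls.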

[5] = test system: Nanoluciferase (engineered Oplophorus gracilirostris luciferase); assay: Primary Nanoluciferase (NLuc) qHTS assay for identification of artifact compounds. (AID 1845222); conditions: NLuc-conditioned medium, Nano-Glo luminescence, 5 min; series mostly up to 54.1 µM;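 also: NLuc secreted into diluted conditioned medium of S16 cells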
Procedure, shortened: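 Concentration-response data were obtained by luminescence after 5 min with Nano-Glo substrate at 1:100. The enzyme was diluted S16 NLuc-expressing cell medium, preincubated with compound for 15 min at RT. Curves were fitted with a 4-parameter Hill model.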

[6] = Primary redox qHTS assay for identification of artifact compounds. (AID 1845223); conditions: Amplex Red/HRP redox cycling with DTT, fluorescence; series mostly up to 53.8 µM
Procedure, shortened: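 Amplex Red (25 uM) and HRP (250 mU/mL) in HBSS, with compounds for 15 min, then 250 uM DTT for 30 min, room temperature, dark. Fluorescence 525/598 nm read; normalized to DMSO and 10 uM DA3003; Hill fit.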

Chain of Glutathione peroxidase 1 (Homo sapiens) (P07203 whole entry, looked up): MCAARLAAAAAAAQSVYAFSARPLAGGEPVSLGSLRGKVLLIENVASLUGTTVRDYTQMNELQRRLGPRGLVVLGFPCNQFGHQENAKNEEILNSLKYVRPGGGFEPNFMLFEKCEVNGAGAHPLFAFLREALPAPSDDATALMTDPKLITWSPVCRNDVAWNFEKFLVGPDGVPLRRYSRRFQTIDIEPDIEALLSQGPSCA
Chain of Phospholipid hydroperoxide glutathione peroxidase GPX4 (Homo sapiens) (P36969 whole entry, looked up): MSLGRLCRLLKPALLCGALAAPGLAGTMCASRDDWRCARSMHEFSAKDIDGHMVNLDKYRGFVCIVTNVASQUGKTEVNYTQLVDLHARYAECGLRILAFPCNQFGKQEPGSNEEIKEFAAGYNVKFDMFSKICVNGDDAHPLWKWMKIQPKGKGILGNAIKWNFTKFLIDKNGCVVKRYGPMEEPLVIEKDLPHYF

SMILES: CCCC(=O)O[C@]1(C(=O)CO)CC[C@H]2[C@@H]3CCC4=CC(=O)CC[C@]4(C)[C@H]3[C@@H](O)C[C@@]21C
- Potency [1]: inactive

SMILES: COC(=O)[C@H]1[C@H]2C[C@H]3c4[nH]c5ccccc5c4CCN3C[C@H]2CC[C@@H]1O
- Potency [1]: inactive
- Potency [2]: inactive

SMILES: CCCC1O[C@@H]2C[C@H]3[C@@H]4CCC5=CC(=O)C=C[C@]5(C)[C@H]4[C@@H](O)C[C@]3(C)[C@]2(C(=O)CO)O1 (stereo partly specified)
- Potency [1]: inactive
- Potency [2]: inactive

SMILES: Cc1nc2n(c(=O)c1CCN1CCC(c3noc4cc(F)ccc34)CC1)CCC[C@H]2O
- Potency [1]: inactive
- Potency [2]: inactive
- outcome [3]: inactive
- Potency [4]: inactive
- Potency [5]: inactive
- outcome [6]: inactive

SMILES: COc1cc(/C=C/C(=O)O[C@H]2CC[C@]34C[C@]35CC[C@]3(C)[C@@H]([C@H](C)CCC=C(C)C)CC[C@@]3(C)[C@@H]5CC[C@H]4C2(C)C)ccc1O
- Potency [1]: inactive

SMILES: C[n+]1c2cc(N)ccc2cc2ccc(N)cc21 (tested in a mixture with another compound)
- Potency [1]: inactive
- Potency [2]: inactive

SMILES: O=c1[nH]c(=O)n([C@H]2CCCO2)cc1F
- Potency [1]: inactive
- Potency [2]: inactive
- outcome [3]: inactive
- Potency [4]: inactive
- Potency [5]: inactive
- outcome [6]: inactive

SMILES: CC1(C)O[C@@H]2[C@@H](CO[C@@]3(COS(N)(=O)=O)OC(C)(C)O[C@@H]23)O1
- Potency [1]: inactive

SMILES: CC(=O)Oc1ccc2c(c1)CC[C@@H]1[C@@H]2CC[C@]2(C)[C@@H](O)CC[C@@H]12
- Potency [1]: inactive
- Potency [2]: inactive

SMILES: COC(=O)CCc1ccc(OCC(O)CNC(C)C)cc1 (stereo unspecified)
- Potency [1]: inactive
- Potency [2]: inactive
- outcome [3]: inactive
- Potency [4]: inactive
- Potency [5]: inactive
- outcome [6]: inactive

SMILES: CC1(C)OC[C@@H](COC(=O)CCc2ccc(OC[C@@H](O)CNCCNC(=O)N3CCOCC3)cc2)O1
- Potency [1]: inactive
- Potency [2]: inactive
